S1P3 antag – antagonists of human S1P3 receptor | Q99500 | CHO S1P3 NFAT-BLA reporter, FRET fluorescence, antagonist mode | inhibition, % at 4.98 µM | actives 0.27% (n = 170,000);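 active = inhibition above the plate cutoff, the mean inhibition of test wells on that plate plus 3 SD, cut at about 28% in these data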;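 note: cells challenged with S1P at its EC80 of 0.8 µM; blue over green emission ratio from cleaved BLA substrate after 4 h stimulation; 0% = S1P-stimulated wells and 100% = unstimulated DMSO-only wells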
Target sequence (Q99500 whole entry, looked up): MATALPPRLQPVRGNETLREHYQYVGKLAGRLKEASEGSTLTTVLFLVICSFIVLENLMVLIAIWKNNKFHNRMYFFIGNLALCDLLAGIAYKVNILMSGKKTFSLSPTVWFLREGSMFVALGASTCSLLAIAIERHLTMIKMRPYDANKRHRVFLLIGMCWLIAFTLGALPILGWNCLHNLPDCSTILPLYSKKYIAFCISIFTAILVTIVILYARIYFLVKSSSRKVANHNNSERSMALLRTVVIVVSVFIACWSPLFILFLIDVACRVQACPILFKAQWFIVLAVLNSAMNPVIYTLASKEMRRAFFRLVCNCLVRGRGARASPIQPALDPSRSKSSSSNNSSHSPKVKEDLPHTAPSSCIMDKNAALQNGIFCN
S1P4 ag – agonists of human S1P4 receptor. O95977. AID 1509. actives 0.35% (n = 220,000). activation, % at 4.98 µM. S1P4-expressing cell line, agonist reporter assay; in the data active = activation above about 11%;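 note: 0% = DMSO vehicle and 100% = reference agonist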
EP2 mod – modulates human prostaglandin E2 receptor EP2 signaling. P43116. actives 0.83% (n = 260,000). induction, % at 25 µM. EP2-expressing cells, cAMP HTRF FRET, PGE2 co-stimulation;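 active = compounds whose cAMP rise, as percent of the full-agonist control response, exceeds 60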;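 note: rat C6 glioma line stably carrying human EP2 under a CMV promoter; the protocol text gives 20 µM as final concentration; 100% = response of wells given 1 µM PGE2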
S1P4 antag – human S1P4 receptor antagonism | O95977 | S1P4-expressing cells, antagonist mode, reporter read-out | inhibition, % at 4.98 µM | actives 0.26% (n = 220,000); in the data active = inhibition above about 29%;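 note: 0% = wells stimulated with agonist and 100% = vehicle wells without agonist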
PGE2 EP2 inh – inhibitors of human EP2 prostaglandin E2 receptor; C6 glioma cells expressing human EP2, cAMP TR-FRET; cells stimulated with saturating PGE2; inhibition, % at 25 µM; actives 0.52% (n = 260,000);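 active = percent inhibition above 40 after rounding to a whole number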;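 note: rat C6 glioma host cells with rolipram phosphodiesterase inhibitor present; the protocol text gives 20 µM as final concentration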
S1P4 agonist cf – human S1P4 agonism, confirmation; S1P4 agonist cell-based reporter assay; actives 7% (n = 740); AID 1523; shares compounds with S1P4 ag; activation, % at 4.98 µM; in the data active = activation above about 12%;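 note: 0% = vehicle and 100% = full reference agonist response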
S1P1 ag – activates human S1P1, counter-screen for S1P4 agonists | shares compounds with S1P4 ag | actives 4% (n = 740) | S1P1 agonist cell-based assay, activation | activation, % at 4.98 µM | AID 1563; in the data active = activation above about 21%;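 note: 0% = vehicle wells and 100% = reference agonist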
The depositor's hits bear a star; x = not tested or not shown. In the library only some 2% were active in any assay of this set; here they are far more common.

SMILES	S1P3 antag	S1P4 ag	EP2 mod	S1P4 antag	PGE2 EP2 inh	S1P4 agonist cf	S1P1 ag
Cc1noc(C)c1CSc1nc2sc(C)c(C)c2c(=O)n1-c1ccccc1	-2.8	-0.9	29.1	-11.8	21.4	x	x
CCC(CN1CCC(C)CC1)NC(=O)Cc1ccc2c(c1)OCCO2 (centres undefined)	x	x	9.2	x	8.0	x	x
CCc1c(C)sc2ncn(C3CCN(C(=O)c4ccccc4F)CC3)c(=O)c12	x	x	-53.0	x	2.8	x	x
CCOC(=O)c1nc(NCCc2ccccc2)sc1C	-3.1	29.6*	-74.9	-11.0	7.7	-2.4	-6.0
N#Cc1ccc(CSc2nnc(-c3cccnc3)o2)cc1	-15.5	64.5*	5.7	-15.3	17.7	-2.9	-4.8
NC(N)=N/N=C/c1ccccc1	x	0.6	-41.0	-5.8	16.6	x	x
C/C(CC(=O)Nc1ccc(Br)cc1)=N\NC(=O)Cc1csc(N)n1	-0.5	101.4*	-8.7	12.5	2.5	-1.8	-1.0
O=C(COC(=O)Cc1ccc(Br)cc1)NC1CCCCC1	-2.7	1.1	1.2	-6.7	7.6	x	x
Cc1cc(-n2c(=O)c(C#N)cc3c(=O)n4ccccc4nc32)no1	-99.0	28.3*	-1.4	-73.8	2.2	19.6*	34.5*
N/N=C1\CCCc2c1[nH]c1ccc([N+](=O)[O-])cc21	-11.3	0.1	5.4	-7.7	5.3	x	x
COc1ccc(N2CCN(C(=O)NC3CC(=O)N(c4ccc(OC)cc4)C3)CC2)cc1 (centres undefined)	-15.4	0.2	-51.3	2.4	6.5	x	x
O=C(CSc1ccc(F)cc1)NCCSc1ccccc1	14.6	11.4*	-50.3	-7.1	13.7	-1.9	-2.9
C[N+]1(C)Cc2ccccc2C1	x	x	-0.4	x	9.2	x	x
Cc1nc(-c2ccncc2)sc1C(=O)Nc1ccc(Br)cc1	-13.8	19.9*	-44.0	3.6	11.6	-0.6	-8.4
COc1cccc(C(=O)NNC(=O)Cc2cccs2)c1	-3.3	23.9*	30.1	-9.1	3.3	-0.9	2.7
C=CCn1c(NN)nc2c1c(=O)n(C)c(=O)n2C	x	x	-15.5	x	10.5	x	x
O=C(CN1C(=O)N2CCN=C2c2ccccc21)N1CCCc2ccccc21	x	x	-66.5	x	8.1	x	x
CCc1ccc2c(c1)c1nnc(SCC(=O)N3C(C)CCCC3C)nc1n2C (centres undefined)	x	x	-25.1	x	7.0	x	x
COc1cccc(Nc2nc(-c3sc(NC(=O)c4ccco4)nc3C)cs2)c1	x	28.6*	-3.2	-7.2	13.3	-2.9	-4.2
CC(C)(C)c1ccc(N2C(=O)CSC2c2cccnc2)cc1 (centres undefined)	-3.3	98.7*	-37.0	12.1	12.5	-1.2	-6.3
O=C(N/C(=C\c1ccc(Br)cc1)C(=O)N1CCCC1)c1cccs1	-22.3	-0.8	-2.0	5.9	8.3	x	x
N/C(CCS(=O)(=O)c1ccc(Cl)cc1)=N\OC(=O)c1ccc(Cl)cc1	-2.5	102.7*	-27.6	15.8	14.0	-0.7	-3.7
CCNC(=S)NNC(=O)c1cc(C)nc2ccccc12	-7.9	43.7*	22.6	-4.8	3.9	-1.2	2.0
O=C(CN1C(=O)[C@@H]2CCCN2C(=O)c2ccccc21)NC1CC1	x	x	8.6	x	3.9	x	x
CN(c1nc2nonc2nc1NC1CC1)C1CCOC1 (centres undefined)	4.7	12.3*	20.4	-4.7	6.4	-2.1	5.0
SMILES	S1P3 antag	S1P4 ag	EP2 mod	S1P4 antag	PGE2 EP2 inh	S1P4 agonist cf	S1P1 ag
CC(C)COP(=O)(OCC(C)C)C(Nc1ccccc1)c1ccc(F)cc1 (centres undefined)	2.9	-0.7	44.2	-4.3	1.7	x	x
CC(=O)c1cnc2sccn2c1=O	-24.2	16.1*	25.9	-6.4	7.0	-2.8	-4.3
Nc1nc(N2CCOCC2)nc(N(c2ccccc2)c2ccccc2)n1	-19.7	-1.4	16.5	-9.0	15.5	x	x
COC(=O)C(C)(C)ONC(=O)Nc1ccccc1	-26.7	194.1*	24.1	4.9	8.6	-2.0	-2.7
CC(=O)OCC1(C)CN(c2ccccc2)N(C(=O)c2ccc(C(C)(C)C)cc2)C1=O (centres undefined)	-3.2	24.8*	11.2	3.1	3.3	-2.4	-4.9
O=[N+]([O-])c1ccc2[nH]c3c(c2c1)CCCC3	7.8	15.1*	-19.0	5.9	2.1	-3.1	-8.9
Cc1ccc(C(=O)NCCc2nnc3ccc(SCC(=O)Nc4ccccc4C)nn23)cc1	-12.4	-0.9	9.0	-1.5	0.9	x	x
CCN(CC)c1ccc(-c2n[nH]c(=S)n2-c2ccccc2)cc1	1.4	12.1*	26.0	-17.4	13.2	-0.8	0.3
CC1CCCN(CC(O)c2ccc3c(c2)CCCN3C(=O)c2ccc(F)cc2)C1 (centres undefined)	x	x	-28.9	x	5.3	x	x
O=C(O)c1ccc(N/N=C/c2ccc(-c3ccc(Cl)cc3Cl)o2)cc1	2.4	15.9*	-59.3	-10.1	8.6	6.8	26.3*
N#Cc1ccc(CSc2nnc(-c3ccncc3)o2)cc1	-6.4	-2.5	12.1	-8.2	2.0	x	x
C=CCn1c(=N)c(C(=O)NCCCOC)cc2c(=O)n3ccccc3nc21	-2.8	11.3*	16.2	-13.2	15.0	7.9	8.9
O=S(=O)(c1ccc(Cl)cc1)c1cnc(-c2cccnc2)nc1-c1ccccc1	x	-1.2	22.4	-11.8	6.5	x	x
CCOc1ccc(-n2c(SCC(N)=O)nnc2-c2ccoc2C)cc1	x	x	-12.7	x	7.9	x	x
N#CCC(CNc1ncc(C(F)(F)F)cc1Cl)OC(=O)c1cccc(C(F)(F)F)c1 (centres undefined)	x	15.9*	8.4	0.5	11.5	-2.2	5.1
COc1ccc(C2CC(c3cccs3)=NN2c2ccc(C=O)cc2)cc1 (centres undefined)	16.7	22.6*	24.4	-6.4	8.2	17.1*	21.1*
O=[N+]([O-])c1ccc(COc2ccc(-c3[nH]ncc3-c3ccc(Cl)cc3)c(O)c2)cc1	-3.0	113.8*	-10.6	-3.1	10.6	-1.5	-1.1
O=C(Nc1ccc(Br)cc1)c1csc(-c2ccncc2)n1	-8.3	19.1*	-19.6	10.1	174.3*	-1.9	-3.1
COc1ccc(C(=O)Nc2sc3c(c2C#N)CCN(C(C)=O)C3)cc1	9.5	1.5	-31.3	3.3	6.6	x	x
CCc1ccc(NC(=O)CSc2ncnc3sc(C)c(C)c23)cc1	x	x	8.4	x	12.1	x	x
COC(=O)c1ccc(C)c(NC(=O)c2ccco2)c1	x	x	17.4	x	16.8	x	x
C=CCn1c(=N)c(C(=O)NCCCOC)cc2c(=O)n3cc(C)ccc3nc21	-4.5	11.8*	-2.7	-6.6	x	0.2	0.2
CC(C)(C)n1nnnc1C(c1ccc(Cl)cc1)N1CCCc2ccccc21 (centres undefined)	x	0.0	42.7	-11.0	3.1	x	x
Cn1cnc2cc(NC(=O)c3ccco3)ccc21	-1.4	61.2*	-1.6	6.4	12.9	-1.6	-9.0
Cc1cccc(C)c1N(Cc1ccccc1F)S(C)(=O)=O	2.7	32.9*	38.9	4.5	8.2	-1.7	-2.0
Cc1cc(NC(=O)CCC(=O)N(CC(=O)NC2CCCC2)Cc2cccs2)no1	-18.4	32.9*	7.0	-6.4	17.1	-1.9	-2.9
CC(OC(=O)c1nsc(Cl)c1Cl)C(=O)NC1CCCC1 (centres undefined)	x	x	-25.3	x	8.5	x	x
COc1ccc(/C=C/C(=O)CC(O)(c2ccccc2)C(F)(F)F)cc1 (centres undefined)	x	-0.1	-12.0	10.8	7.7	x	x
CC(=O)c1cc2ccc(O)cc2oc1=O	-36.7	104.2*	3.1	-59.1	10.5	44.7*	66.0*

Bioassay records (PubChem BioAssay)
